Hit rate of the full screen: of about 310,000 compounds, about 14,000 (4.5%) showed an effect of 50% or more. The effect is printed as a negative number. The entries come from a sample that favours strong results as a whole.
molecular target: human ether-à-go-go-related gene (hERG) potassium channel (human, UniProt Q12809); test: primary screen, population patch clamp on CHO cells stably expressing hERG; higher = less effect of the substance
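Further: peak tail current of the secondary pulse compared with the same well before compound.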

Chain of human ether-à-go-go-related gene (hERG) potassium channel (Q12809 whole entry, looked up): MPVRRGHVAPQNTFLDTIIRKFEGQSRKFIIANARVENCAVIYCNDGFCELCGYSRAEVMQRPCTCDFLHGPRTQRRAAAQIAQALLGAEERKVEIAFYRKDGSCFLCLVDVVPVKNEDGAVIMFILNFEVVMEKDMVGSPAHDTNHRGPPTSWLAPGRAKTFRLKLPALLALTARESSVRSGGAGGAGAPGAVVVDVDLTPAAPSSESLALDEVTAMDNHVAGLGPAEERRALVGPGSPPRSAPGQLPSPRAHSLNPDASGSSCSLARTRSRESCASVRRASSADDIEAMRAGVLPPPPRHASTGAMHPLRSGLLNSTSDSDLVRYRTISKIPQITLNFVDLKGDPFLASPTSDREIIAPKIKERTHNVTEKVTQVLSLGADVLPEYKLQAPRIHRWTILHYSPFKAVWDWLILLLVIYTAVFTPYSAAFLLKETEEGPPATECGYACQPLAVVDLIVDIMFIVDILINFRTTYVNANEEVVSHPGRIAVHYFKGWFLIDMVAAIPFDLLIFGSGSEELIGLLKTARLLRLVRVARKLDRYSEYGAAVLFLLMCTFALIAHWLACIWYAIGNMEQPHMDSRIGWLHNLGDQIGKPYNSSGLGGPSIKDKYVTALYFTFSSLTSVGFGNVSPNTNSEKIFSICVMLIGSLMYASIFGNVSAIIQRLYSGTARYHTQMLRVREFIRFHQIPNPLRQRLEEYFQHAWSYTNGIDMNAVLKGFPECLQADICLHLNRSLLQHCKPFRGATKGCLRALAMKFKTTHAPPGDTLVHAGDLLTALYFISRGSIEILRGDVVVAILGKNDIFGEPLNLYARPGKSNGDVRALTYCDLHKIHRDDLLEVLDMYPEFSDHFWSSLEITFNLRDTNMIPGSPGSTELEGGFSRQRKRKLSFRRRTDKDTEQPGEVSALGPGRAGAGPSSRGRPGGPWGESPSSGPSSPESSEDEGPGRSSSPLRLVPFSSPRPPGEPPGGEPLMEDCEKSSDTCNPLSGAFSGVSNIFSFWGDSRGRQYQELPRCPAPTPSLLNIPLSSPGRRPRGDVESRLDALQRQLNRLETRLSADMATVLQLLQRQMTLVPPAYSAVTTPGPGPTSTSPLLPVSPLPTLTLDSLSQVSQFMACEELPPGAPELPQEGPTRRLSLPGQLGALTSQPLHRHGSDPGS

SMILES	hERG current change (%, negative = inhibition) at 10uM
CC(C)n1c(SCC(=O)N2CCN(C(=O)c3ccco3)CC2)nc2c1c(=O)n(C)c(=O)n2C	-50.9%
CCOc1ccccc1C1CC(c2cccc(NS(C)(=O)=O)c2)=NN1C(=O)c1ccccc1 (stereo not drawn)	-38.1%
COCCc1nn2c(=O)cc(COC(=O)c3cc(OC)c(OC)c(OC)c3)nc2s1	-22.6%
Cc1ccc(CN2CCN(Cc3cccc(C)n3)CC2CCO)cc1 (stereo not drawn)	-40.2%
CCOC(=O)C1CCN(CCC(=O)Nc2ccc(C)c(C)c2)CC1	-54.2%
Fc1cccc(Nc2nc3ccccc3n3cnnc23)c1	4.55%
O=C(NCCS(=O)(=O)c1ccc(Br)cc1)c1ccc(Cl)cc1	-2.62%
CCC(C)NC(=O)CSC1=Nc2ccccc2C2=NC(c3ccccc3)C(=O)N12 (stereo not drawn)	-55.3%
Cc1cc(O)c(C2=Nc3ccccc3SC(c3ccc(Cl)cc3)C2)c(=O)o1 (stereo not drawn)	19.4%
O=C(O)C(=O)O.O=[N+]([O-])c1cccc(OCCN2CCC(Cc3ccccc3)CC2)c1	-71.1%
CCOC(=O)N1CCN(C(=O)COc2ccc3c(c2)C(=O)CC2(CCN(C(C)=O)CC2)O3)CC1	-2.13%
C=CCNC(=O)c1c2c(nc3ccccc13)-c1ccccc1CC2	-46.4%
CCOC(=O)C1(CCOC)CCN(Cc2ccc3nonc3c2)CC1	-10.5%
CC1CN(C(=O)c2ccc(CNS(=O)(=O)c3cccc(C(F)(F)F)c3)cc2)CC(C)O1 (stereo not drawn)	9.72%
CC(NC(=O)Cc1ccccc1)c1nc2ccccc2[nH]1 (stereo not drawn)	5.94%
Cc1ccc(Cn2c(=N)n(CC(O)COc3ccccc3)c3ccccc32)cc1.Cl (stereo not drawn)	-68.9%
CC(C)N(CCc1ccncc1)C(=S)Nc1ccc(F)c(Cl)c1	-71.7%
Cc1ccc(OCC(=O)N2CCN(CC3CC4C=CC3C4)CC2)cc1.O=C(O)C(=O)O (stereo not drawn)	-24.3%
COc1ccc(NC(=O)N2CCC(C(=O)c3ccc(F)cc3)CC2)cc1	-18.6%
COc1ccc(NC(=O)N2CCN(c3cccc(C(F)(F)F)c3)CC2)cc1OC	-1.73%

SMILES	hERG current change (%, negative = inhibition) at 10uM
O=C(Nc1ccc([N+](=O)[O-])cn1)c1cc(-c2cccc(Cl)c2)nc2ccccc12	-8.44%
NS(=O)(=O)c1ccc(CCNC(=O)CCCCCn2c(=S)[nH]c3ccc(Br)cc3c2=O)cc1	9.32%
Cc1cc(-c2onc(C)c2C(=O)Oc2ccc(Cl)cc2)no1	-2.56%
CCCCCCC1CC(CCC(=O)Nc2ccc([N+](=O)[O-])cc2)C(=O)O1 (stereo not drawn)	3.95%
C[C@H]1CN(C2CCCCC2)C(=O)[C@@H]1CC(=O)NCc1ccccc1	-6.72%
CCOc1ccc(NC(=O)CSc2nc3ccccc3c(=O)n2CCCC(=O)N2CCCC2)cc1	-23.8%
COc1cc(NC(=O)c2ccc3c(c2)OCO3)ccc1NC(=O)c1ccco1	10.4%
O=[N+]([O-])c1cccc(S(=O)(=O)c2ccc(NCCOCCO)c([N+](=O)[O-])c2)c1	-38.3%
COc1ccccc1CNC(=O)Cn1nnc(-c2ccncc2)n1	1.05%
CC1(c2nnc(-c3ccc(F)cc3)o2)CC(c2c(Cl)cccc2Cl)=NO1 (stereo not drawn)	-37%
COc1ccccc1C(=O)C1CCCN(C(=O)c2ccccn2)C1 (stereo not drawn)	12.4%
CCOC(=O)c1c(C)[nH]c(C(=O)N/N=C/c2ccc(OC)c(OC)c2)c1C	12.7%
O=C(NNC(=S)Nc1ccc(Cl)cc1Cl)C1CC1	-24%
O=C(Nc1cccc([N+](=O)[O-])c1)C1COc2ccccc2O1 (stereo not drawn)	-86.3%
Clc1ccc(C2[C@H]3CN(CC4CCCCC4)[C@H](c4ccccc4)C34CC2(c2cccnc2)C4)cn1 (stereo partly drawn)	-26.1%
Cc1ccc(NC(=O)C2(NC(=O)c3cccc(N4C(=O)CSC4c4ccccc4)c3)CCCCC2)cc1 (stereo not drawn)	2.72%
COc1ccc(/C=C/C(=O)OCC(=O)NCc2ccco2)cc1OC	-72%
CC1CCCCN1Cc1c(O)ccc2c(=O)c(-c3ccc(Cl)cc3Cl)coc12 (stereo not drawn)	-60.7%
O=C(CN1C(=O)/C(=C/c2c(F)cccc2Cl)Oc2ccccc21)NCc1ccco1	10.9%
COC(=O)Cc1ccc(NC(=S)N2CCN(CCO)CC2)cc1	3.63%

SMILES	hERG current change (%, negative = inhibition) at 10uM
O=C(NNS(=O)(=O)c1ccccc1)C(O)(c1ccccc1)c1ccccc1	7.23%
CC1CCN(C(=O)COC(=O)c2ccccc2NC(=O)c2ccco2)CC1	-60.9%
CCCCn1c(-c2csc(C(C)C)c2)n[nH]c1=S	20.9%
Br.CC(C)(C)c1ccc(OCC(=O)NN2Cc3ccccc3C2=N)cc1	-65.5%
CCOC(=O)N1CCN(S(=O)(=O)c2ccc3c(c2)oc(=O)n3C)CC1	-0.295%
O=c1c2sccc2nc(SCc2cc(=O)n3ccccc3n2)n1Cc1ccccn1	-22.3%
NC(=O)c1ccccc1NC(=O)NC1CCCCC1	-6.68%
O=C(Nc1cccc(S(=O)(=O)N2CCOCC2)c1)c1ccc2ccccc2n1	-1.59%
N#CCCn1ncn(-c2ccccc2)c1=S	1.22%
O=[N+]([O-])c1cccc2c(N3CCOCC3)ccnc12	-17.6%
O=C(CNC(=O)c1sc2ccccc2c1Cl)Nc1ccccc1F	-6.72%
Cc1ccc(C(=O)N2CCCN(c3nc4cc5c(cc4cc3C#N)OCO5)CC2)cc1	-0.619%
Cc1cccc(C(=O)N2CCc3cc(-c4nc(NC(=O)CN5CCCC5)sc4C)ccc32)c1	-0.886%
CCCOc1ccc(N2C(=O)CC(NCCNc3ccc(S(=O)(=O)CC)cc3)C2=O)cc1 (stereo not drawn)	-59.9%
COc1ccc(-c2cc(C(=O)N/N=C(\C)c3cccnc3)c3ccccc3n2)c(OC)c1	1.6%
O=C(CNc1cc(S(=O)(=O)N2CCCC2)ccc1OCC(F)(F)F)Nc1cc(Cl)cc(Cl)c1	6.5%
Cc1cc(C)c(/C=C(\C#N)S(=O)(=O)c2ccccc2)[nH]1	11%
CCN(CC)CCN(C(=O)c1ccc(C(=O)c2ccccc2)cc1)c1nc2c(OC)cccc2s1.Cl	-68%
O=C(/C=C/c1cccs1)N1CCN(c2ccccc2)CC1	1.88%
c1ccc(-c2[nH]ncc2CN2CCc3ccccc3C2)cc1	-2.39%

Source: publication PMC4336329 (PLoS ONE, 2015)
